# Results: PMC7862700, “An all-to-all approach to the identification of sequence-specific readers for epigenetic DNA modifications on cytosine”
# Tests used:
# Test in all cases: DAPPL (digital affinity profiling via proximity ligation, sequencing); 10 mM Tris-HCl pH 7.5, 50 mM NaCl, 1 mM DTT, 4% glycerol, room temperature, 30 min; GST-TFs on glutathione beads, 16-mer random dsDNA library, 0.1% formaldehyde crosslink after washing; high values mean tight binding
# Details in all cases: protein: recombinant; tags: N-terminal GST; dsDNA, one strand shown
# ELK1 = molecular target: T1, ELK1 (Homo sapiens, UniProt P19419 1-428)
# T1 sequence: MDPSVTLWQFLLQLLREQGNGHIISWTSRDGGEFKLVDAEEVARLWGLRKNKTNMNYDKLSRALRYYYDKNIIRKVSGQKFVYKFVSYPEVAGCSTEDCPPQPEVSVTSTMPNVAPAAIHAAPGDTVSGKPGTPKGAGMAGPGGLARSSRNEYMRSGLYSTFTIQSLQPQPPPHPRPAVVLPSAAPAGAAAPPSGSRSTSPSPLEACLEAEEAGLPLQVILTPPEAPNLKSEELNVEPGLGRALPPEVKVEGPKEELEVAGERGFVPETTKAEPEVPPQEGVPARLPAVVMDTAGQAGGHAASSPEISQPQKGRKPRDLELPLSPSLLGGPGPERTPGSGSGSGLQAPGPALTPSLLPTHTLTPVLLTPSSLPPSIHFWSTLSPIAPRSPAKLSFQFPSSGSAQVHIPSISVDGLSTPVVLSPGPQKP
# Method in brief: (§1)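 A tag-only sample was pooled with DNA-barcoded human transcription factors that had been expressed in yeast as GST fusions and captured on glutathione beads. The pools were incubated for 30 min at room temperature with 200 nmole of a random double-stranded 16-mer DNA library in Tris/NaCl/DTT/glycerol buffer, then washed, crosslinked with 0.1% formaldehyde, proximity-ligated (BsaI/T4 ligase, 1 h, 37 °C), PCR-amplified and sequenced on an Illumina NextSeq500. Binding signal is each hexamer's read frequency for a factor divided by its frequency for the tag-only sample.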
# GABPA = molecular target: T2, GABPA (Homo sapiens, UniProt Q06546 1-454)
# T2 sequence: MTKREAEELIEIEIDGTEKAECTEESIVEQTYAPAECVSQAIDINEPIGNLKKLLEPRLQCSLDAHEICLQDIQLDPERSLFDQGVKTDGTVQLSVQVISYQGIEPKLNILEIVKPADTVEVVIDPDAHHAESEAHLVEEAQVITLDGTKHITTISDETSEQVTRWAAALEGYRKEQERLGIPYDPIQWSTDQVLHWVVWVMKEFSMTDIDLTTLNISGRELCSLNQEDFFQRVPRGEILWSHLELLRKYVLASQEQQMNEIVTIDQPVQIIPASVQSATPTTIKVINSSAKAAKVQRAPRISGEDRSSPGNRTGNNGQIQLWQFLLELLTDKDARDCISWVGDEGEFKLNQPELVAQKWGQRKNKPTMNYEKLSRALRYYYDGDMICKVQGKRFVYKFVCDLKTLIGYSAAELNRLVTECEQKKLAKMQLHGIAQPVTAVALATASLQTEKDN
# Method in brief: as §1
# ERG = molecular target: T3, ERG (Homo sapiens, UniProt P11308 1-479)
# T3 sequence: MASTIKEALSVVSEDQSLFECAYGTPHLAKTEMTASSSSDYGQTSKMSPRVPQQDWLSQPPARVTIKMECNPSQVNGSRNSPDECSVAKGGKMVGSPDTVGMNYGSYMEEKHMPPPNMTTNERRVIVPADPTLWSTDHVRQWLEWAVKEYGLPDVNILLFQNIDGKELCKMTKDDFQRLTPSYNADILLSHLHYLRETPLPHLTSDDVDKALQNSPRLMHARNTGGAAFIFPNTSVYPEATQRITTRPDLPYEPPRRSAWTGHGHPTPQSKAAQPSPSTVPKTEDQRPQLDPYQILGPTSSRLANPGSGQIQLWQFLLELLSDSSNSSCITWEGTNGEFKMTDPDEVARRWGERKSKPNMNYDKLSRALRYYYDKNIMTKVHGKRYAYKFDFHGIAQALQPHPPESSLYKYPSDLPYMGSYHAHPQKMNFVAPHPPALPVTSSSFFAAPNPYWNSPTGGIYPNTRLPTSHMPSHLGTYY
# Method in brief: as §1
# ELF1 = ELF1 (Homo sapiens, UniProt P32519 1-619)
# Chain of ELF1 (P32519 whole entry): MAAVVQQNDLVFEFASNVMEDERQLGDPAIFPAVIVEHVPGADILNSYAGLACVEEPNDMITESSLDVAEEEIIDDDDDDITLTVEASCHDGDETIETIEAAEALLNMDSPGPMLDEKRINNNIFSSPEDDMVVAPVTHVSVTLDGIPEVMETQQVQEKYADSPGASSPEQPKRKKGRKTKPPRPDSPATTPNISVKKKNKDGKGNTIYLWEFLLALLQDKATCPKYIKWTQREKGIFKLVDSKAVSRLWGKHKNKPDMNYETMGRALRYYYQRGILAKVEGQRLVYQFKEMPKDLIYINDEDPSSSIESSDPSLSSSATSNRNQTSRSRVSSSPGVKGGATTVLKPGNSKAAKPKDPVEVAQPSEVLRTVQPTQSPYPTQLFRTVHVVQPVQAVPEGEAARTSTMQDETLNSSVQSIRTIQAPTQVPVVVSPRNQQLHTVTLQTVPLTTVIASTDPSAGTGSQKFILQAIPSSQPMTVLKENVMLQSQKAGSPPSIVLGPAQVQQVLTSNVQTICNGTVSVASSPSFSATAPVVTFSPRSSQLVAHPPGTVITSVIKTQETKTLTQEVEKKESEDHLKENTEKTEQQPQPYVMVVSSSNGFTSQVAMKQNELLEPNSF
# Method in brief: as §1
# EHF = molecular target: T4, EHF (Homo sapiens, UniProt Q9NZC4 1-300)
# T4 sequence: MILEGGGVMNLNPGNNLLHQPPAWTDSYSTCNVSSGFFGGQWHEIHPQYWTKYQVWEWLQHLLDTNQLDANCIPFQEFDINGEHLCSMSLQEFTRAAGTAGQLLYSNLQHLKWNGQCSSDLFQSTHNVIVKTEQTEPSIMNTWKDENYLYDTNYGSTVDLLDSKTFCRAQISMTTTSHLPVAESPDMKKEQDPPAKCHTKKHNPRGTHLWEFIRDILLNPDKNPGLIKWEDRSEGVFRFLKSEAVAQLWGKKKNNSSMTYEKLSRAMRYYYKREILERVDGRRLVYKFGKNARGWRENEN
# Method in brief: as §1
# SPIB = SPIB (Homo sapiens, UniProt Q01892 1-262)
# Chain of SPIB (Q01892 whole entry): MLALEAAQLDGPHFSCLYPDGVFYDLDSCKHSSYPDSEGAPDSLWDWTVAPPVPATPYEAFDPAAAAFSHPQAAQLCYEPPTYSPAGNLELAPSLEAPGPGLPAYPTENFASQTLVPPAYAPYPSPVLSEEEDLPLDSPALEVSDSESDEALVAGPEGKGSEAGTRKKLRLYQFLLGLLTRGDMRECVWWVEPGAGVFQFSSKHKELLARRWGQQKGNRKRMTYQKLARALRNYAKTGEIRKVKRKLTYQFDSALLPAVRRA
# Method in brief: as §1
# FEV = molecular target: T5, FEV (Homo sapiens, UniProt Q99581 1-238)
# T5 sequence: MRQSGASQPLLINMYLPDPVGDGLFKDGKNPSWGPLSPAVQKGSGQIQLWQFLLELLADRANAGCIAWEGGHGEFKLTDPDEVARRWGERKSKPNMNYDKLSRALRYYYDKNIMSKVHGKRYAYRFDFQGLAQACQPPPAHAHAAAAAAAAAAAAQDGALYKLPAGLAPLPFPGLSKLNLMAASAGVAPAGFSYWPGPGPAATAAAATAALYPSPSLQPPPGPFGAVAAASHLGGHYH
# Method in brief: as §1
# ETV5 = ETV5 (Homo sapiens, UniProt P41161 1-510)
# Chain of ETV5 (P41161 whole entry): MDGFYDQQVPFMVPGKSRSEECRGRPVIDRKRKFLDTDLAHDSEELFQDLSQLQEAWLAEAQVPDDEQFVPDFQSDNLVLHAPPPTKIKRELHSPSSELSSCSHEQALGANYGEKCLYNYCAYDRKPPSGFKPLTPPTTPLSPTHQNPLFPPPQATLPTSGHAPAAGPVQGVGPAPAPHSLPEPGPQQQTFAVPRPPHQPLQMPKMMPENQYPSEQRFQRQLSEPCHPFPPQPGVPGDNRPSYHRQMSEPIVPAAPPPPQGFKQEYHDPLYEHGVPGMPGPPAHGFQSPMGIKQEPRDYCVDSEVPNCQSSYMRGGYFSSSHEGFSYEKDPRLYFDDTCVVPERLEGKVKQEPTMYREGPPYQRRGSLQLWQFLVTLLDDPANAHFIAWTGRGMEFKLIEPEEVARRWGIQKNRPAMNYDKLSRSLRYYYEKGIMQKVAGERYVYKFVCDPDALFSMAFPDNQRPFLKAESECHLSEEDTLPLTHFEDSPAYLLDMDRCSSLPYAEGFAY
# Method in brief: as §1
# ELF4 = ELF4 (Homo sapiens, UniProt Q99607 1-663)
# Chain of ELF4 (Q99607 whole entry): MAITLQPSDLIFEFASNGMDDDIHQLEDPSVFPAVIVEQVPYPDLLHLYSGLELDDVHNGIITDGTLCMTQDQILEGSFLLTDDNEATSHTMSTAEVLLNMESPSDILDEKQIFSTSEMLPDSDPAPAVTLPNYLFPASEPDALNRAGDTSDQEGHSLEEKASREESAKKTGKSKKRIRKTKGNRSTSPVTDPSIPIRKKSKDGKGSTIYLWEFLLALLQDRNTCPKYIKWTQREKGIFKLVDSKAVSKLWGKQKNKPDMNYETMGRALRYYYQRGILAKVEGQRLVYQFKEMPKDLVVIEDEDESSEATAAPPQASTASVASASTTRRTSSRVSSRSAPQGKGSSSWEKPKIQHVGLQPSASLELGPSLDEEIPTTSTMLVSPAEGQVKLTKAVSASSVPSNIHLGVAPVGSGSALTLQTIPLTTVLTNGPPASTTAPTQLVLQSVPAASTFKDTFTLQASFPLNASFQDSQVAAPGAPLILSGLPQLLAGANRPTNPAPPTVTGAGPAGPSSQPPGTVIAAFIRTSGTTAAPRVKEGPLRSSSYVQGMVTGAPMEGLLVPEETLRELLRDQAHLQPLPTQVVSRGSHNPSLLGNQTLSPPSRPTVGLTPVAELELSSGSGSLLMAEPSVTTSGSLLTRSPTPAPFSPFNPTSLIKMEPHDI
# Method in brief: as §1
# ETV2 = molecular target: T6, ETV2 (Homo sapiens, UniProt O00321 1-342)
# T6 sequence: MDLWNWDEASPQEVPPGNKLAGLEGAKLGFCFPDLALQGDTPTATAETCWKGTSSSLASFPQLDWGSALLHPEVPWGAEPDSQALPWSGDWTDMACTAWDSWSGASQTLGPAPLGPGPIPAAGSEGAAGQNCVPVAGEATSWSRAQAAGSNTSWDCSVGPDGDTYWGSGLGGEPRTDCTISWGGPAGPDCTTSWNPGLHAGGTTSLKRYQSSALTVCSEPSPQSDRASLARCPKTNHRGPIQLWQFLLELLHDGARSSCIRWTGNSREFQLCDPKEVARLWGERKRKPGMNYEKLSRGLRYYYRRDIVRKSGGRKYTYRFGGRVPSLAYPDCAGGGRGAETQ
# Method in brief: as §1
# ELF3 = molecular target: T7, ELF3 (Homo sapiens, UniProt P78545 1-371)
# T7 sequence: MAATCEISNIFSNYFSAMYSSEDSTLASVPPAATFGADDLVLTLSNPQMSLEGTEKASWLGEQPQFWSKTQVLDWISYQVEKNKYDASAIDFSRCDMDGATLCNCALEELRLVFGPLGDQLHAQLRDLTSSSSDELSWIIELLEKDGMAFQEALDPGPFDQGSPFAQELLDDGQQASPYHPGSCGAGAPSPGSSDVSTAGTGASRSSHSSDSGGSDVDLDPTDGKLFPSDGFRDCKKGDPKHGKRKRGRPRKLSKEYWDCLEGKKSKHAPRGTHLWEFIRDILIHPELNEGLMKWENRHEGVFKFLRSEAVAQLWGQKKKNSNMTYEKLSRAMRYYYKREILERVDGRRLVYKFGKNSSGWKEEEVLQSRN
# Method in brief: as §1
# ETV1 = ETV1 (Homo sapiens, UniProt P50549 1-477)
# Chain of ETV1 (P50549 whole entry): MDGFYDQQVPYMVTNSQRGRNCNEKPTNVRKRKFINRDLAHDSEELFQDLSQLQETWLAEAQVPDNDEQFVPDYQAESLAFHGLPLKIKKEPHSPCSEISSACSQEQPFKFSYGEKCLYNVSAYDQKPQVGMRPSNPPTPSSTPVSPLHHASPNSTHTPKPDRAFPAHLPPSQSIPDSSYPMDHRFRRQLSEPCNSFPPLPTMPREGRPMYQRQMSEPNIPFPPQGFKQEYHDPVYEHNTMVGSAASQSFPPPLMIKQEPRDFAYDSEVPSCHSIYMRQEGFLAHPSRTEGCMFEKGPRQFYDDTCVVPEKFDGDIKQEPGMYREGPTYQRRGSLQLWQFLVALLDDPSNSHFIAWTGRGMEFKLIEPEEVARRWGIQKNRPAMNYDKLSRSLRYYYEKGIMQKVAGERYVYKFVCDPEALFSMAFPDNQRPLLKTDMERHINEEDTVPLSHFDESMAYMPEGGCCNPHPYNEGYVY
# Method in brief: as §1
# ERF = molecular target: T8, ERF (Homo sapiens, UniProt P50548 1-548)
# T8 sequence: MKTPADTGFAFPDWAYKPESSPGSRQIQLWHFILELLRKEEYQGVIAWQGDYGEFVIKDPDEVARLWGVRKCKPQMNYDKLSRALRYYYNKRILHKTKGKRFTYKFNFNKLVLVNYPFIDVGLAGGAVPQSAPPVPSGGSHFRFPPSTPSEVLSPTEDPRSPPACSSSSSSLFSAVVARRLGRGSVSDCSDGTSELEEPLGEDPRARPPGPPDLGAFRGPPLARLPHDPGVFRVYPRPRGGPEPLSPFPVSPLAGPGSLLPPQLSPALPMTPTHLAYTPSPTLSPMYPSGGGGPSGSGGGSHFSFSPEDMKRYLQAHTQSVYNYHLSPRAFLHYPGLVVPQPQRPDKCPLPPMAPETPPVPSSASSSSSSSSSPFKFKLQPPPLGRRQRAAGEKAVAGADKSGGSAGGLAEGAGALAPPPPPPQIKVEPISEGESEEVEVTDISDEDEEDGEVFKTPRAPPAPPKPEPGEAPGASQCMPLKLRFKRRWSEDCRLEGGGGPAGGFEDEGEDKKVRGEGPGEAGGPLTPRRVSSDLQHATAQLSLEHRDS
# Method in brief: as §1
# ETV3L = molecular target: T9, ETV3L (Homo sapiens, UniProt Q6ZN32 1-361)
# T9 sequence: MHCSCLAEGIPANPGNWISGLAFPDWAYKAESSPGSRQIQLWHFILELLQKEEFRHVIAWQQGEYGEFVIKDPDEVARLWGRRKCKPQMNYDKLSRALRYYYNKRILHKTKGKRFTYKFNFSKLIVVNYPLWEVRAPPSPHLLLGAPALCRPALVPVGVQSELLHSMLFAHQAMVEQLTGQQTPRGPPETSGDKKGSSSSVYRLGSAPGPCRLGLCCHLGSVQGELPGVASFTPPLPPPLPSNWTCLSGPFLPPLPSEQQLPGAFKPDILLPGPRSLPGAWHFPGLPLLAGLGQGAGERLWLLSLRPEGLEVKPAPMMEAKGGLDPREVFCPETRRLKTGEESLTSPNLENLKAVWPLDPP
# Method in brief: as §1
# ETS2 = molecular target: T10, ETS2 (Homo sapiens, UniProt P15036 1-469)
# T10 sequence: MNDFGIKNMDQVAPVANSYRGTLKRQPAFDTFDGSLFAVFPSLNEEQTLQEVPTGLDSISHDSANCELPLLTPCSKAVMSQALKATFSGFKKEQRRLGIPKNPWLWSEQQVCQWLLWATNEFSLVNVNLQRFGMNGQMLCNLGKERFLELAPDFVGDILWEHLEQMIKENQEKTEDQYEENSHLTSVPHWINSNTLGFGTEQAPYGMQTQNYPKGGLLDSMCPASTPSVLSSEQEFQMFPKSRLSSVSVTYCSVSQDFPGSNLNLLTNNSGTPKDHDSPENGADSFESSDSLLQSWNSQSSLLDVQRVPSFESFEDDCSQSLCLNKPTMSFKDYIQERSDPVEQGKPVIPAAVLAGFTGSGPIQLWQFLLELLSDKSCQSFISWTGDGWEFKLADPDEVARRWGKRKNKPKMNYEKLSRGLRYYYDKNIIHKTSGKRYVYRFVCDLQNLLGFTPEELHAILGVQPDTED
# Method in brief: as §1
# SPDEF = molecular target: T11, SPDEF (Homo sapiens, UniProt O95238 1-335)
# T11 sequence: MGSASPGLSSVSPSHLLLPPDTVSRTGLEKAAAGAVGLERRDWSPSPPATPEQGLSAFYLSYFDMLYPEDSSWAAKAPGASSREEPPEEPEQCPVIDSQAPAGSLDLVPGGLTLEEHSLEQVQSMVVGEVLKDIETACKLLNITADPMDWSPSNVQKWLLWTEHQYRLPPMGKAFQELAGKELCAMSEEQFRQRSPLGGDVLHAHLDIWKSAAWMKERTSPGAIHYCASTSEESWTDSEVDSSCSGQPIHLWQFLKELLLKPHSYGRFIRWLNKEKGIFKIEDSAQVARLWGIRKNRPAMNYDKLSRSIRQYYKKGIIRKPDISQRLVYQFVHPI
# Method in brief: as §1
# ETV7 = molecular target: T12, ETV7 (Homo sapiens, UniProt Q9Y603 1-341)
# T12 sequence: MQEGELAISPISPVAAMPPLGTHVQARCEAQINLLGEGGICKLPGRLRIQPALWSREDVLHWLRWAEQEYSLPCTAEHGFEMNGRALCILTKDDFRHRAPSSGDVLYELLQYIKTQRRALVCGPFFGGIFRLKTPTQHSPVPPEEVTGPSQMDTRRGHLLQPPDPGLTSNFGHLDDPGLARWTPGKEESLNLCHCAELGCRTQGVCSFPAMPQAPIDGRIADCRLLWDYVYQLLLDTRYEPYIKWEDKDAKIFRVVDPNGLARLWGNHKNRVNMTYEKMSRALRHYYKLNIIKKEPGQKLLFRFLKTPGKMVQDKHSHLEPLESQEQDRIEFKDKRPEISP
# Method in brief: as §1
# ETV3 = molecular target: T13, ETV3 (Homo sapiens, UniProt P41162-2 1-143)
# T13 sequence: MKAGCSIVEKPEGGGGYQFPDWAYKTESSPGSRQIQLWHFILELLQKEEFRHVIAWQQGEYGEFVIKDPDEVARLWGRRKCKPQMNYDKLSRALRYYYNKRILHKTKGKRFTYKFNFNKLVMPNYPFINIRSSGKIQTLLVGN
# Method in brief: as §1
# ETV6 = ETV6 (Homo sapiens, UniProt P41212 1-452)
# Chain of ETV6 (P41212 whole entry): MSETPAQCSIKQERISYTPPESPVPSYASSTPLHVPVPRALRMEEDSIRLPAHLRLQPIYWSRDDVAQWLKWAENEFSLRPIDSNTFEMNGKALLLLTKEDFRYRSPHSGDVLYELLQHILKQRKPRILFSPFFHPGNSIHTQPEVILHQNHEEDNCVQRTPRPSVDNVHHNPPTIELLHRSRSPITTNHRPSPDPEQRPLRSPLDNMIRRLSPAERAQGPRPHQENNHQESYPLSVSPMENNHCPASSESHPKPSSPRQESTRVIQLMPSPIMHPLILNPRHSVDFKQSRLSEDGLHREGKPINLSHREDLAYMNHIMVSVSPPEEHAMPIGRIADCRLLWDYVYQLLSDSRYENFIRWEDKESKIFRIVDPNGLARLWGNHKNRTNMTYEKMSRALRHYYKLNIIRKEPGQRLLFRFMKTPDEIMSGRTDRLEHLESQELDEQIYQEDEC
# Method in brief: as §1
sequence,measurement,setting,value
AACCGC,binding signal,ELK1,"1.07 fold enrichment (6-mer frequency, TF over GST control)"
same,binding signal,GABPA,"1.1 fold enrichment (6-mer frequency, TF over GST control)"
same,binding signal,ERG,"1.09 fold enrichment (6-mer frequency, TF over GST control)"
same,binding signal,ELF1,"1.11 fold enrichment (6-mer frequency, TF over GST control)"
same,binding signal,EHF,"1.18 fold enrichment (6-mer frequency, TF over GST control)"
same,binding signal,SPIB,"1.12 fold enrichment (6-mer frequency, TF over GST control)"
same,binding signal,FEV,"1.09 fold enrichment (6-mer frequency, TF over GST control)"
same,binding signal,ETV5,"1.09 fold enrichment (6-mer frequency, TF over GST control)"
same,binding signal,ELF4,"1.12 fold enrichment (6-mer frequency, TF over GST control)"
same,binding signal,ETV2,"1.12 fold enrichment (6-mer frequency, TF over GST control)"
same,binding signal,ELF3,"1.1 fold enrichment (6-mer frequency, TF over GST control)"
same,binding signal,ETV1,"1.02 fold enrichment (6-mer frequency, TF over GST control)"
same,binding signal,ERF,"1.08 fold enrichment (6-mer frequency, TF over GST control)"
same,binding signal,ETV3L,"1.08 fold enrichment (6-mer frequency, TF over GST control)"
same,binding signal,ETS2,"1.1 fold enrichment (6-mer frequency, TF over GST control)"
same,binding signal,SPDEF,"1.11 fold enrichment (6-mer frequency, TF over GST control)"
same,binding signal,ETV7,"1.07 fold enrichment (6-mer frequency, TF over GST control)"
same,binding signal,ETV3,"1.08 fold enrichment (6-mer frequency, TF over GST control)"
same,binding signal,ETV6,"1.19 fold enrichment (6-mer frequency, TF over GST control)"
